In publication PMC10668032, “Altered binding affinity of SIX1-Q177R correlates with enhanced WNT5A and WNT pathway effector expression in Wilms tumor” one finds binding signal data, which are given here for 174 sequences.

The full ranking holds about 33,000 sequences; the median of “e-score” is about -0.053, and the highest 2% start at about 0.38. The entries come from a sample that favours the highest values as a whole.

In this assay the target is T1, SIX1 homeodomain (reference allele) (human, UniProt Q15475 108-198).
T1 sequence: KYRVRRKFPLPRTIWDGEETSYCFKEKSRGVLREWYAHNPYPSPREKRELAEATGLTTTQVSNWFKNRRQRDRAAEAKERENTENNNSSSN
Kind of assay: universal protein binding microarray; Universal all-10-mer PBM (8x60K, AMADID 030236), 300 nM GST-tagged protein, Alexa Fluor 488 anti-GST; buffer, salt, pH and temperature not stated (as in Berger); high values mean tight binding. The following applies: protein: ivt; tags: N-terminal GST; dsDNA, one strand shown. The procedure, abridged:
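Duplicate protein binding microarrays (universal 'all 10-mer', 8×60K format) were incubated with GST-tagged homeodomains at 300 nM final concentration. Binding was quantified as 8-mer E-scores with the Universal PBM Analysis Suite.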
With GGCAATAC, the binding signal was 0.181 ± 0.00926 E-score.
In the case of CTTATCCA, the binding signal is 0.186 ± 0.0114 E-score.
Next, GATCAACA: 0.281 ± 0.0353 E-score; GATCTTTA: 0.164 ± 0.0165 E-score; CACTATCG: 0.211 ± 0.013 E-score.
For GACACACC, the binding signal was determined as 0.165 ± 0.101 E-score.
Next, CCTCGAGG: 0.197 ± 0.043 E-score.
On to TAATGATA, for which the binding signal came out at 0.36 ± 0.0576 E-score.
As for TAAGATCA, the figure is 0.293 ± 0.0543 E-score; as for CGGGATCC, 0.393 ± 0.0513 E-score.
AGAATACT: the binding signal stood at 0.208 ± 0.057 E-score.
As for AGTGTCAA, the figure is 0.168 ± 0.0652 E-score.
Next, ATCGGATC: 0.426 ± 0.0203 E-score; ATATCCGG: 0.4206 ± 0.00416 E-score.
Next, GATGAGCC: 0.249 ± 0.0159 E-score; GCGATCCA: 0.345 ± 0.0824 E-score; CAATCCGC: 0.29 ± 0.0084 E-score.
On to ATCCCGAC, for which the binding signal amounted to 0.238 ± 0.0448 E-score.
In the case of GATATTGA, the binding signal was found to be 0.287 ± 0.088 E-score.
Next, ATCACTAA: 0.166 ± 0.051 E-score; ACGGATAT: 0.4283 ± 0.00251 E-score.
Consider GAAGATAA, for which the binding signal worked out at 0.154 ± 0.0705 E-score.
With ATCCCGGC, the binding signal turned out to be 0.173 ± 0.0398 E-score.
As for ATAGCTAC, the figure is 0.163 ± 0.0342 E-score; as for TATCCGAA, 0.334 ± 0.0355 E-score; as for ATGCATGA, 0.162 ± 0.0129 E-score.
As for GGTTTCGA, the figure is 0.172 ± 0.0592 E-score; as for GAATACTC, 0.155 ± 0.0382 E-score.
As to ATCACGCC, the binding signal came out at 0.26 ± 0.00476 E-score.
As for GCGTATAC, the figure is 0.295 ± 0.011 E-score; as for ATATGCCC, 0.339 ± 0.0543 E-score.
Next, AGATCCGC: 0.333 ± 0.0252 E-score; ACATAGTA: 0.205 ± 0.029 E-score; AGCGATCG: 0.211 ± 0.0392 E-score.
In the case of ATCTCAGA, the binding signal was found to be 0.31 ± 0.0258 E-score.
In the case of ATACCTAC, the binding signal was determined as 0.385 ± 0.0317 E-score.
As for AGGGATAA, the binding signal is 0.292 ± 0.0171 E-score.
Next, TACATATA: 0.254 ± 0.00881 E-score; ATACACCA: 0.389 ± 0.0166 E-score.
As to AATCCGGC, the binding signal is 0.228 ± 0.0229 E-score.
With AGAGTGAT, the binding signal was 0.268 ± 0.0506 E-score.
Next, ATCACGAC: 0.18 ± 0.0119 E-score; CGTATCAC: 0.484 ± 0.00135 E-score.
Next, AATCCGAC: 0.189 ± 0.00791 E-score; GACATATC: 0.386 ± 0.0597 E-score.
TATATTGA: the binding signal was 0.258 ± 0.0428 E-score.
Next, ATTGGGGG: 0.152 ± 0.0367 E-score.
Take GGTAGATA: the binding signal worked out at 0.336 ± 0.0074 E-score.
Turning to CAGGATCG, the binding signal is 0.297 ± 0.0493 E-score.
With ATGTGGTA, the binding signal was found to be 0.151 ± 0.00476 E-score.
AAGTATCC: the binding signal turned out to be 0.388 ± 0.0363 E-score.
Next, AATATTCC: 0.251 ± 0.0499 E-score.
As for GAGGTGTA, the figure is 0.233 ± 0.0426 E-score; as for TATCGAAA, 0.345 ± 0.0543 E-score.
As for ACCCGGAG, the figure is 0.194 ± 0.0529 E-score; as for CGCAGATC, 0.214 ± 0.00241 E-score; as for CTCCGATA, 0.314 ± 0.00415 E-score.
On to GATCAGGA, for which the binding signal was 0.339 ± 0.0411 E-score.
Next, ACCGTATC: 0.449 ± 0.00906 E-score.
For the sequence ACTGTATA, the binding signal was 0.239 ± 0.0136 E-score.
As for GGATCAAC, the binding signal came out at 0.39 ± 0.0049 E-score.
Take CAGGATTA: the binding signal amounted to 0.213 ± 0.0434 E-score.
As for GCGATCCC, the figure is 0.395 ± 0.0154 E-score; as for AAGGTATA, 0.272 ± 0.131 E-score; as for ATCCTGAC, 0.228 ± 0.00948 E-score.
As for GAGATCCC, the figure is 0.378 ± 0.0279 E-score; as for ACACCTTC, 0.219 ± 0.032 E-score; as for ACCCTTCT, 0.224 ± 0.046 E-score.
With CCGATCAG, the binding signal is 0.24 ± 0.0341 E-score.
Regarding AACGCATA, the binding signal came to 0.203 ± 0.0681 E-score.
Next, GAGATACA: 0.332 ± 0.0042 E-score; GATTATGC: 0.265 ± 0.0543 E-score.
CCAGGATA: the binding signal is 0.38 ± 0.00746 E-score.
As for AACACCTG, the figure is 0.267 ± 0.00339 E-score; as for TAGAGATA, 0.268 ± 0.0459 E-score.
GATCGCCA: the binding signal was found to be 0.211 ± 0.0516 E-score.
As for ACTATCGA, the figure is 0.263 ± 0.00274 E-score; as for ATATTTGA, 0.173 ± 0.0606 E-score.
For the sequence CTTGGATC, the binding signal was determined as 0.295 ± 0.0145 E-score.
With ATCCCCAC, the binding signal was found to be 0.347 ± 0.0302 E-score.
With GATCCATA, the binding signal amounted to 0.357 ± 0.0223 E-score.
On to ACTGCTAT, for which the binding signal was determined as 0.177 ± 0.0391 E-score.
For GAGCAATA, the binding signal stood at 0.151 ± 0.0211 E-score.
Next, CGCCGATC: 0.258 ± 0.0126 E-score.
For the sequence GATCATGA, the binding signal came to 0.273 ± 0.0126 E-score.
Next, GATCGAGA: 0.295 ± 0.041 E-score; ATCACACG: 0.256 ± 0.0276 E-score.
Turning to CCGTATGA, the binding signal stood at 0.217 ± 0.0235 E-score.
As for ATCCGCTA, the figure is 0.243 ± 0.0351 E-score; as for GATGGATA, 0.3768 ± 0.0011 E-score; as for ACGATCTC, 0.189 ± 0.0362 E-score.
In the case of AGGGGATC, the binding signal worked out at 0.426 ± 0.0173 E-score.
Turning to TATTGCGA, the binding signal was 0.232 ± 0.0343 E-score.
Next, GGTGAGAA: 0.162 ± 0.0553 E-score.
As for CCATATAG, the binding signal amounted to 0.211 ± 0.0217 E-score.
As for AGATACGG, the figure is 0.401 ± 0.00895 E-score; as for GGTGATGA, 0.191 ± 0.0354 E-score; as for AGACACCG, 0.323 ± 0.0488 E-score.
For CATAAACC, the binding signal was 0.19 ± 0.0201 E-score.
For the sequence ACACGATA, the binding signal amounted to 0.384 ± 0.0253 E-score.
As for AGTCGATA, the figure is 0.257 ± 0.0323 E-score; as for GATCACAA, 0.31 ± 0.0262 E-score.
Next, CCGATACA: 0.355 ± 0.0604 E-score.
As for ATAGCGGA, the figure is 0.227 ± 0.0403 E-score; as for GGTATTAA, 0.366 ± 0.0749 E-score; as for GTGAGATA, 0.388 ± 0.0283 E-score.
Consider CACTGATC, for which the binding signal was determined as 0.284 ± 0.00727 E-score.
With GGGTATAC, the binding signal is 0.416 ± 0.0059 E-score.
For CTTGACAC, the binding signal was determined as 0.244 ± 0.0534 E-score.
As for GGTATAGA, the figure is 0.3008 ± 0.001 E-score; as for CCGGATAG, 0.361 ± 0.0142 E-score.
As for AACGATCC, the figure is 0.333 ± 0.0104 E-score; as for CAATGATA, 0.418 ± 0.0312 E-score; as for CGTATACC, 0.367 ± 0.014 E-score.
As for TATAACAA, the figure is 0.2242 ± 0.00053 E-score.
Consider ACCGATCT, for which the binding signal came to 0.251 ± 0.0228 E-score.
As for CCCACTGA, the binding signal is 0.191 ± 0.0775 E-score.
As for GTATGCGA, the binding signal turned out to be 0.225 ± 0.0379 E-score.
As for CGAGATAC, the figure is 0.381 ± 0.00544 E-score; as for CGGATCCG, 0.417 ± 0.0204 E-score; as for CTAGTATA, 0.242 ± 0.0487 E-score.
As to CTGGGGTC, the binding signal is 0.164 ± 0.0399 E-score.
Take ATATCTAG: the binding signal is 0.285 ± 0.0844 E-score.
GGTGTTTA: the binding signal came out at 0.203 ± 0.0284 E-score.
Next, ATCATAAG: 0.286 ± 0.0333 E-score.
Next, ACGATATC: 0.454 ± 0.0379 E-score; ATCAGGAT: 0.394 ± 0.00836 E-score.
Next, GGGTGTTA: 0.282 ± 0.0105 E-score; GTATACCA: 0.364 ± 0.00595 E-score.
Consider GATCTTCC, for which the binding signal was determined as 0.2463 ± 0.00105 E-score.
As for AATGGATC, the figure is 0.35 ± 0.00509 E-score; as for CATATCGA, 0.417 ± 0.00575 E-score; as for ATACTGAA, 0.173 ± 0.0413 E-score.
As for CCCGCGAG, the figure is 0.206 ± 0.0166 E-score; as for ACCGATAC, 0.453 ± 0.017 E-score; as for GATCATAA, 0.306 ± 0.00493 E-score.
As for CCGGTGTA, the figure is 0.332 ± 0.0356 E-score; as for CATATCGG, 0.401 ± 0.0215 E-score; as for ATATGGGG, 0.4 ± 0.0352 E-score.
Turning to CTATATAG, the binding signal turned out to be 0.182 ± 0.0165 E-score.
As for AGAATCCC, the binding signal was found to be 0.175 ± 0.0139 E-score.
As to ATCGCGTA, the binding signal turned out to be 0.189 ± 0.0511 E-score.
As for ATACGTCG, the figure is 0.284 ± 0.0738 E-score; as for AATCCGCG, 0.1997 ± 0.000431 E-score.
Take AATATCCC: the binding signal was found to be 0.378 ± 0.0135 E-score.
On to CCAAGATA, for which the binding signal was 0.229 ± 0.0485 E-score.
As to ATCGTGGG, the binding signal was found to be 0.163 ± 0.0327 E-score.
As for GGTATACC, the figure is 0.464 ± 0.0068 E-score; as for AACGTATA, 0.167 ± 0.109 E-score.
Next, ATTGAGAC: 0.212 ± 0.0411 E-score; CAGTATTA: 0.295 ± 0.0164 E-score; GACGATAC: 0.453 ± 0.00476 E-score.
GTGCGATA: the binding signal was found to be 0.36 ± 0.0111 E-score.
On to GTATACGA, for which the binding signal amounted to 0.308 ± 0.0266 E-score.
GAAGATCA: the binding signal is 0.196 ± 0.071 E-score.
As for GTATCAAA, the figure is 0.452 ± 0.0436 E-score; as for ACCCGTAT, 0.391 ± 0.00477 E-score; as for ATCAATCG, 0.266 ± 0.0101 E-score.
As for ATACCTTA, the binding signal worked out at 0.385 ± 0.0525 E-score.
Take CGTGATCC: the binding signal worked out at 0.41 ± 0.0121 E-score.
Next, CTGGATCC: 0.351 ± 0.0527 E-score; GATCCCCA: 0.387 ± 0.046 E-score; AGTAGATA: 0.334 ± 0.0532 E-score.
Next, ACAACACC: 0.23 ± 0.0178 E-score; ATACGCAG: 0.314 ± 0.0177 E-score.
As for CGGATGAG, the figure is 0.183 ± 0.049 E-score; as for ATATGGGA, 0.319 ± 0.00531 E-score.
Take TATCAATA: the binding signal was 0.407 ± 0.0444 E-score.
Next, GGGATAAA: 0.212 ± 0.0282 E-score; ATATGGGC: 0.326 E-score; AAGATCGG: 0.174 ± 0.064 E-score.
Next, AACCATAT: 0.303 ± 0.013 E-score; CGATTAAA: 0.156 ± 0.0382 E-score.
Next, CCACGATC: 0.195 ± 0.0938 E-score.
